In the library only some 19% were active in any assay of this set; here they are far more common.
TDP1 inh – TDP1 (human) enzyme inhibition. 350,000 tested, 0.28% active. AID 485290. recombinant TDP1, AlphaScreen DNA substrate cleavage. Potency, µM (top dose mostly 130 µM), hits mostly inhibitors. Q9NUW8; further: nearly all actives have a fitted effect of over 40% in size
Target sequence (Q9NUW8 whole entry, looked up): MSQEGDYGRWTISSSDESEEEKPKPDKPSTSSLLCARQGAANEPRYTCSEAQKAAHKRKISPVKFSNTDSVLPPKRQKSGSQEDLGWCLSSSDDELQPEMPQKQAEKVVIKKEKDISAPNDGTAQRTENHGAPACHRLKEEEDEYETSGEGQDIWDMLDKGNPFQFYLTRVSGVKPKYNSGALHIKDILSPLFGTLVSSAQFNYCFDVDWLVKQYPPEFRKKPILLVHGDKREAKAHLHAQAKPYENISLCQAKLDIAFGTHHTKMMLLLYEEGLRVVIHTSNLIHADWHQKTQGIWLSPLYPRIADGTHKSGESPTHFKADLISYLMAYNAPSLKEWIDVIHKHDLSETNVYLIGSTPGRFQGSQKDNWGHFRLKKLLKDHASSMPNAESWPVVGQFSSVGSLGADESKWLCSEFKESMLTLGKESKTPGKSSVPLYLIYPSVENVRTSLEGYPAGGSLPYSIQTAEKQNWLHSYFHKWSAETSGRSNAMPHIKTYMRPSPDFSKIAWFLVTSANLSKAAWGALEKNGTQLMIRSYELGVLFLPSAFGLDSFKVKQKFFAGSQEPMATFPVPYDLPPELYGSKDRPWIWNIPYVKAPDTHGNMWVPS
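Compounds were preincubated with Tdp1 (1 nM final) for 15 min at room temperature before substrate (15 nM final) started a 5 min reaction; beads (10 ug/ml final) were then added for 10 min before AlphaScreen detection.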
ELG1 DNA repair – ELG1-dependent DNA repair inhibition | HEK293T ELG1-luciferase reporter, luminescence, 16 h; DNA damage induced by 5-fluorouridine | Potency, µM (series often up to 46.1 µM), actives largely listed as inhibitors | 330,000 tested, 2.3% active; further: nearly all actives have a fitted effect of over 55% in size
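DMSO vehicle served as the neutral condition. Each well held 2,000 cells given 5-fluorouridine plus compound; after 16 hr at 37 °C/5% CO2, ONE-Glo was added and luciferase measured 30 min later.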
IL-1B inflam inh – inflammasome signaling inhibition, IL-1 beta readout. 360,000 tested, 4.7% active. THP-1 LPS/ATP IL-1B secretion, AlphaLISA, 16 h; hits give low values. AID 743279. activity change, % at 57.5 µM; in the data active means activity change below about -50%; inconclusive means mostly about -30% to -49%
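THP-1 cells pretreated 1 hr with compounds (up to 57.5 uM final), then stimulated with LPS (250 ng/mL final) plus ATP (1.25 mM final); secreted IL-1B measured by AlphaLISA after 16 hr, decreased signal indicating inhibition.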
Giardia killer – kills Giardia lamblia; Giardia lamblia trophozoite viability; activity change, % at 7.66 µM, hits read low; 340,000 tested, 0.15% active; in the data active means activity change below about -80%; inconclusive means between about -30% and that limit;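 further: parasites exposed to compound for two days anaerobically before the ATP read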
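Luminescence from cellular ATP indicates surviving trophozoites (100 cells/well) following 48 hrs anaerobic compound treatment at 37 deg C; signal develops 15-30 min at room temperature.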
TDP1 cell CPT – growth inhibition of DT40 Tdp1-/-;hTDP1 cells with camptothecin (screen for TDP1 inhibitors) | Potency, µM (top dose mostly 46.2 µM), hits mostly inhibitors | chicken DT40 Tdp1-/-;hTDP1 cells + 20 nM CPT, ATP luminescence, 48 h | 420,000 tested, 12% active | AID 686979; further: nearly all actives have a fitted effect of over 55% in size
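Chicken DT40 Tdp1-/- cells stably complemented with human TDP1 were seeded at 400 cells/well in medium containing 20 nM camptothecin, exposed to pin-transferred compounds, and grown at 37 °C for at least 48 hr. Viability was read as ATP luminescence.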
DT40 TDP1 no CPT – qHTS for Inhibitors of human tyrosyl-DNA phosphodiesterase 1 (TDP1): qHTS in cells in absence of CPT. 420,000 tested, 15% active. Potency, µM (series often up to 46.2 µM), actives largely listed as inhibitors. DT40 Tdp1-/- hTDP1 cells, no CPT, ATP luminescence, 48 h; further: nearly all actives have a fitted effect of over 55% in size
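Luminescent ATP content (CellTiter-Glo) served as the growth readout. Knockout chicken DT40 cells expressing human TDP1 were exposed to compounds without camptothecin for a minimum 48 hr at 37 °C.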
Large screens that a line does not name were inactive. Unless noted, the call rests on the fitted dose curve; in most records, active means well fitted curve in the direction sought with a large enough effect; inconclusive means small, poorly fitted or top-dose-only effect, or another doubt; inactive means no such curve, though single readings can be large; an effect the other way counts as inactive or inconclusive.

O=c1[nH]c2ccc(NCc3ccc(-c4cccc(Cl)c4)o3)cc2[nH]1	TDP1 cell CPT 29µM, DT40 TDP1 no CPT 18µM (no result: ELG1 DNA repair, IL-1B inflam inh, Giardia killer)
COc1ccccc1Cn1cc(C(=O)c2ccc(C)cc2)c(=O)c2cc(C)ccc21	TDP1 cell CPT 5.2µM, DT40 TDP1 no CPT 7.3µM (no result: ELG1 DNA repair, IL-1B inflam inh, Giardia killer)
O=[N+]([O-])c1ccc(COc2cccc(CN3CCOCC3)c2)cc1	TDP1 cell CPT 18µM, DT40 TDP1 no CPT 23µM (no result: TDP1 inh, ELG1 DNA repair)
CCOC(CCn1c(SCc2cccc([N+](=O)[O-])c2)nc2ccccc2c1=O)OCC	ELG1 DNA repair inconclusive, TDP1 cell CPT 16.4µM, DT40 TDP1 no CPT inconclusive
O=c1[nH]c(=O)n(C2CC(O)C(CO)O2)cc1Br (stereo unspecified)	TDP1 cell CPT inconclusive, DT40 TDP1 no CPT inconclusive (no result: TDP1 inh, ELG1 DNA repair)
COc1ccc(-c2nc(SCC(=O)NC3CCCCC3)n[nH]2)cc1	ELG1 DNA repair inconclusive, TDP1 cell CPT inconclusive, DT40 TDP1 no CPT inconclusive
Cc1ccc(Nc2ccc(N3CCN(c4ccc([N+](=O)[O-])cc4)CC3)nn2)cc1	none
Cn1c(=O)c2c(nc(Oc3ccc(F)cc3)n2Cc2ccc(F)cc2)n(C)c1=O	none (no result: ELG1 DNA repair, IL-1B inflam inh, Giardia killer, TDP1 cell CPT, DT40 TDP1 no CPT)
CCN(CC)C(=O)c1ccc2sc([C@@H]3O[C@H](CO)[C@H](O)[C@H](O)[C@H]3O)nc2c1	none (no result: TDP1 inh, ELG1 DNA repair, Giardia killer)
Cc1nn(-c2ccccc2)c(N2CCCC2)c1/C=N/Nc1ccc(S(=O)(=O)Nc2ccccc2)cc1[N+](=O)[O-]	TDP1 cell CPT 5.8µM, DT40 TDP1 no CPT 7.31µM
CCOC(=O)N1CCN(C(=O)/C(=C/c2cccs2)NC(=O)c2cccs2)CC1	none
COc1ccc(OC)c(NC(=O)c2ccccc2NS(=O)(=O)c2cccc3cccnc23)c1	DT40 TDP1 no CPT 29.1µM
O=C(Nc1cccc(C(F)(F)F)c1)c1ccc(F)c(S(=O)(=O)N2CCc3ccccc3C2)c1	TDP1 cell CPT 15µM, DT40 TDP1 no CPT 13µM (no result: ELG1 DNA repair, IL-1B inflam inh, Giardia killer)
COc1cc(=O)n2c(c1C(=O)N(C)Cc1nonc1C)CCN(C(=O)c1cc(C)cc(C)c1)CC2	none (no result: TDP1 inh, ELG1 DNA repair, IL-1B inflam inh, Giardia killer)
COc1ccc(N2CCN(c3cc(C)nc4nc(-c5ccc(C)cc5)nn34)CC2)cc1	none (no result: ELG1 DNA repair, IL-1B inflam inh, Giardia killer)
CN(C)CC(O)c1ccc(C=Cc2ccc(Cl)cc2)cc1 (stereo unspecified)	IL-1B inflam inh -92, TDP1 cell CPT 7.3µM, DT40 TDP1 no CPT 7.3µM (no result: TDP1 inh, ELG1 DNA repair)
O=C(c1ccc(S(=O)(=O)N2CCCC2)cc1)N1CCN(c2cccc(Cl)c2)CC1	TDP1 cell CPT 23µM, DT40 TDP1 no CPT 18µM
O=C(Cn1nc(Cl)nc1Cl)c1ccc2c(c1)OCCO2	IL-1B inflam inh inconclusive, TDP1 cell CPT 5.17µM, DT40 TDP1 no CPT 13µM
Cc1nnc(SCC(=O)Nc2sccc2C#N)s1	none
COc1ccc(CN(C2CCCCC2C)S(=O)(=O)c2ccc(S(=O)(=O)N(C)C)cc2)cc1OC (stereo unspecified)	ELG1 DNA repair inconclusive, TDP1 cell CPT 16.4µM, DT40 TDP1 no CPT 20.6µM
COc1ccc(NC(=O)C(Cc2ccccc2)n2cccc2)cc1OC (stereo unspecified)	TDP1 cell CPT 8.2µM, DT40 TDP1 no CPT 21µM
CSc1ccccc1NC(=O)CN(C)CC(=O)Nc1ccccc1C(F)(F)F	ELG1 DNA repair inconclusive
CN1CCN(C(=O)C2=C[C@@H](c3ccc(C(F)(F)F)cc3)C[C@@H](OCCCCO)O2)CC1	none
COc1cc([N+](=O)[O-])cc(CN2CCCCC2)c1O	none
O=C(C1=C[C@@H](C2CCCCC2)C[C@@H](OCc2ccc(CO)cc2)O1)N1CCN(Cc2ccc3c(c2)OCO3)CC1	ELG1 DNA repair inconclusive, IL-1B inflam inh -63.3, TDP1 cell CPT inconclusive, DT40 TDP1 no CPT 16.4µM
COc1ccc(CN2CCN(C(=O)c3cccs3)CC2)c(OC)c1OC	ELG1 DNA repair 20.6µM
Cc1cccc(N(CC(O)Cn2c3ccccc3c3ccccc32)S(=O)(=O)c2ccc(F)cc2)c1 (stereo unspecified)	TDP1 cell CPT 21µM, DT40 TDP1 no CPT 8.2µM (no result: ELG1 DNA repair, IL-1B inflam inh, Giardia killer)
